The campaign covered roughly 68,000 compounds. About 2,700 (4%) showed an effect of 50% or more. Many of the other results were omitted from the sample, so strong results are more common in it than they were.
These molecules were tested on Plasmodium berghei (assay: Screen against P. berghei liver stage (PbLuc), transformed with Luciferase, at 2uM). Conditions: tested at 2 uM.
Type: functional, HepG2

Compound	INHIBITION [%]
CCC[C@@H]1CN(C(=O)Cc2sc(C)nc2C)C[C@H]1C(=O)O	53.55
CC(=O)N1CCN(Cc2nccs2)CC2(CC(=O)N(C)C2)C1 (centres undefined)	26.01
CN(c1ncc(S(N)(=O)=O)s1)C1CCC1	27.17
CCOC(=O)CCCNC(=O)CN1CCN(c2ncccn2)CC1	6.56
CN(Cc1ccc(C(=O)Nc2sccc2C#N)cc1)Cc1ccno1	26.74
CC(c1ccccc1)N(C)C(=O)CN1CCCc2cc(F)cc(F)c21 (centres undefined)	27.52
COc1ccc(F)c(F)c1CN1CCC2(CC1)[C@H](O)C[C@@H]2OCCN	57.75
O=C(O)c1ccc(F)c(S(=O)(=O)Nc2c(F)cccc2-n2cccn2)c1	52.67
CSc1ncc(CNC(C)c2cnn(-c3ccc(F)cc3F)c2C)cn1 (centres undefined)	-20.35
COCC(=O)NCC1(COc2cccnc2)C[C@@H](O)[C@@H](O)C1 (some centres undefined)	-40.44
c1c(CN2CCCC2)nc2n1CCN(CC1CC1)C2	-33.57
CCCN(Cc1ccc(C#N)cc1)Cc1nnsc1Cl	20.14
O=C(NCc1cnc2n1CCN(CC1CC1)CC2)C1CCC1	15.42
O=C(Nc1ccc(N2CCCC2)nc1)N1CCc2sccc2C1	-19.54
CC(=O)Nc1ccc2c(c1)CN(C(=O)c1ccco1)CC2	33.08
O=C(NCCS(=O)(=O)N1CCN(c2ncccn2)CC1)c1ccccc1	30.62
O=C(c1cccc2cccnc12)N1CCCC(n2ccnc2)C1 (centres undefined)	54.2
Cn1cc(CN2CCc3nc(-c4ccccn4)nc(O)c3C2)cn1	-21.74
COc1ccc(Cc2nnc3n2N=C(C(C)(C)C)CS3)cc1	-13.89
O=C(NCCCNC(=O)C1CCC1)NCCn1cccc1	7.33
O=C(c1cc(F)ccc1O)N1CCN(C(=O)C2CCC2)CC1	-10
CC(C)(C)CC(=O)N1C[C@@H]2C[C@@H]1CN2	74.88

Compound	INHIBITION [%]
Cc1[nH]c2c(C)ccc(C)c2c1CC(=O)NCCNc1cccnc1	64.92
Cc1ccc(CNC(=O)NC2CCCN(c3ncccn3)C2)n1C (centres undefined)	30.83
CCNC(=O)CCC(=O)NC(C)Cc1ccccc1Br (centres undefined)	-3.87
CN(CC(C)(CO)CO)C(=O)Nc1cc(F)cc(Cl)c1	-4.57
O=C(CCc1ncc(-c2ccc(F)cc2)o1)NCCN1CCOCC1	-45.79
Cc1cc(C(=O)NCCc2c(C)nn(C)c2C)nc(N2CCCCC2)n1	52.82
CCn1nc(C)c(CNC(=O)c2nnc3ccc(OC)cc3n2)c1C	33.58
COCCN1C(=O)CCC12CCC(NCc1cccnc1OC)CC2 (centres undefined)	12.95
O=C(c1cc(C2CC2)no1)N1C[C@@H]2CC[C@H]1CN(Cc1ccccn1)C2	-62.92
CCCS(=O)(=O)N1CCC2(CCCN(Cc3cccc(F)c3F)C2=O)C1 (centres undefined)	50.59
O=C(NCCn1ccnc1)N1CCN(c2nccs2)CC1	-16.42
CC(C)CN1CCC(NC(C)c2ccccc2-n2cccn2)CC1 (centres undefined)	12.11
CN(C)[C@@H]1CN(C(=O)COc2cccc(F)c2)C[C@H]1O	-0.83
COC(=O)[C@H](C)NC(=O)c1nc(C2CC2)n(-c2ccccc2Cl)n1	13.65
c1coc(CN2C[C@@H]3OCCN(CC4CCCO4)[C@@H]3C2)c1 (some centres undefined)	-44.46
OCCOc1ccc(NCc2cc(F)cc3cccnc23)cn1	45.56
O=C(c1ccc(-n2cccn2)cc1Cl)N1CCCC(O)(CO)C1 (centres undefined)	21.36
CCc1nc(CS(=O)(=O)Cc2noc(C3CC3)n2)cs1	-18.58
Cn1cc(CN2CCO[C@H]3CN(Cc4ccsc4)C[C@H]32)cn1	1.88
c1cncc(CN2Cc3nccn3CC(Cn3cccn3)C2)c1 (centres undefined)	-9.53
COc1c(CNCc2ccc(C(=O)N3CCCC3)cc2)c(C)nn1C	-36.39
CN1CC(C(=O)NC2(c3ccc(Cl)cc3)CCOCC2)CC1=O (centres undefined)	3

Compound	INHIBITION [%]
CC(c1ccccn1)N(C)Cc1ccc(-n2ccnc2)cc1 (centres undefined)	2.67
Cc1ccc(CN2CC[C@H]3C[C@H](C(=O)N(C)C)O[C@H]3C2)cc1	22.5
Cc1ccc(C(=O)N2CC[C@H]3[C@H]2CCN3CC2CCOCC2)cc1F	-4.54
CCN1CC2(CCC1=O)CCN(CCc1nccn1C)CC2	25.65
CN1CCc2ccc(NCc3cscn3)cc2C1=O	36.28
CCc1ccc2c(c1)C(CCNC(=O)CCc1ccsc1)C(=O)N2 (centres undefined)	57.16
CC1CN(Cc2nc(Cc3ccccc3F)no2)CCN1C (centres undefined)	17.25
COCCN(CCOC)c1ncccc1Cl	67.7
Cc1noc(C)c1CN(C)Cn1c(=O)oc2ccccc21	-5.31
O=C(NCC1CCCO1)N1CCN(Cc2ccc3c(c2)CCO3)CC1 (centres undefined)	78.42
CCCC12CN3CC(C)(CN(C1)C3c1[nH]c(=O)[nH]c(=O)c1C)C2=O (centres undefined)	16.49
Cc1cc2n(n1)CCN(c1nc(N)nc3c1CCNCC3)C2	17.6
COc1ccc(CNCC2CCN(CC(C)O)CC2)c2ccccc12 (centres undefined)	7.54
CC(C)Cn1cncc1-c1nc2c([nH]1)CC(C)(C)CNC2=O	-54.78
NCC1CCC2(CCN(C(=O)c3ccccn3)CC2)CO1 (centres undefined)	-5.44
COc1cccc(-c2noc(C3CCN(Cc4cccs4)C3)n2)c1 (centres undefined)	11.1
CC(C)c1nc2c(n1C)CCN(CC(=O)Nc1nccs1)C2	-15.91
OCC1(Cc2ccc(F)cc2F)CCCN(Cc2ccncc2)C1 (centres undefined)	61.48
COc1cccc2c1OCC(C(=O)N(C)CCCc1cnn(C)c1)C2 (centres undefined)	27.75
Cc1nc(C(=O)N2CCCC(n3cncn3)C2)cs1 (centres undefined)	-81.94
